Experiment [1] concerns the target Aldehyde dehydrogenase, mitochondrial (Homo sapiens) (UniProt P05091). The experiment can be described thus: qHTS for Inhibitors of the Aldehyde Dehydrogenase Family (ALDH2) Primary screen (AID 2061308). Note: nearly all actives have a fitted effect of over 55% in size. Conditions: ALDH2 enzyme inhibition qHTS, 1536-well; series mostly up to 56 µM.
In experiment [2] the target is Retinaldehyde dehydrogenase 3 (Homo sapiens) (UniProt P47895). The experiment can be described thus: qHTS for Inhibitors of the Aldehyde Dehydrogenase Family (ALDH1A3) Primary screen (AID 2061315). The following applies: ALDH inhibition qHTS; series mostly up to 56 µM.

Inconclusive results are not listed. Entries that show only a call come without a potency. Activity calls are given as the source filed them. Calls come from the whole dose curve; as a rule, active = well fitted curve in the direction sought with a large enough effect; inconclusive = small, poorly fitted or top-dose-only effect, or another doubt; inactive = no such curve, though single readings can be large; an effect the other way counts as inactive or inconclusive.

Take `CC(=O)Nc1ccc(S(=O)(=O)N2CCN(c3ccc(C(C)=O)cc3)CC2)cc1`: the Potency entry in experiment [1] and in experiment [2] was “inactive” each time.

In the case of `O=C(O)c1ccc(O)c2ncc(N3CCCCC3CCc3ccccn3)cc12` (stereo unspecified), the Potency entry in experiment [1] and in experiment [2] was “inactive” each time.

As for `N=c1c2c(ncn1-c1ccccc1)Oc1ccc3ccccc3c1C2c1ccc2c(c1)OCO2` (stereo unspecified), the Potency result in experiment [1] and in experiment [2] was “inactive” in each case.

Turning to `Cc1cnc(-c2ccccc2C(C)C)nc1NCc1cccs1`, the Potency result in experiment [1] and in experiment [2] was “inactive” in each case.

Regarding `CN(Cc1cccs1)c1ncnc2ccc(-c3ccc4c(c3)OCO4)cc12`, the Potency result in experiment [1] and in experiment [2] was “inactive” each time.

With `N#Cc1ccccc1-c1csc(N2CCC(C(N)=O)CC2)n1`, the Potency result in experiment [1] and in experiment [2] was “inactive” in each case.

As for `Cc1ccc(S(=O)(=O)Nc2ccc(C(=O)Nc3nc(-c4ccc(Cl)cc4)cs3)cc2)cc1`, the Potency result in experiment [1] and in experiment [2] was “inactive” throughout.

`Cc1csc(CNc2ncnc3ccc(-c4ccoc4)cc23)c1`: the Potency entry in experiment [1] and in experiment [2] was “inactive” each time.

Take `Cc1nc(CCN(C)c2ncnc3ccc(-c4ccc5c(c4)OCO5)cc23)cs1`: the Potency result in experiment [1] and in experiment [2] was “inactive” in each case.

Consider `O=C(Cn1nc(-c2ccc3c(c2)OCO3)ccc1=O)NCCc1ccccc1`, for which the Potency result in experiment [1] and in experiment [2] was “inactive” in each case.

For `Cc1cc(N[S+](=O)([O-])c2ccc3c(c2)CCC(=O)N3C)ccc1F`, the Potency entry in experiment [1] and in experiment [2] was “inactive” throughout.

Consider `Fc1cccc(CNc2ncnc3ccc(-c4ccoc4)cc23)c1`, for which the Potency entry in experiment [1] and in experiment [2] was “inactive” each time.

On to `CNc1oc(-c2cccs2)nc1C#N`, for which the Potency result in experiment [1] and in experiment [2] was “inactive” throughout.

As to `O=C(Nc1ccc(S(=O)(=O)Nc2nccs2)cc1)[C@@H]1CC[C@H](C(=O)c2ccccc2)C1`, the Potency entry in experiment [1] and in experiment [2] was “inactive” throughout.

As to `O=C1c2ccccc2C(=O)N1Cc1ccccc1`, the Potency result in experiment [1] and in experiment [2] was “inactive” each time.

On to `O=S(=O)(c1cccc(-c2n[nH]c(=S)n2-c2ccccc2)c1)N1CCCC1`, for which the Potency result in experiment [1] and in experiment [2] was “inactive” each time.

Regarding `COc1ccc(COc2ccc(-c3nc4ccccc4[nH]3)cc2)cc1OC`, the Potency result in experiment [1] and in experiment [2] was “inactive” in each case.

As to `COc1ccc(N2C[C@]34C=C[C@H](O3)C(C(=O)O)C4C2=O)cc1` (stereo partly specified), the Potency entry in experiment [1] and in experiment [2] was “inactive” each time.

With `CC1=C(C(=O)Nc2ccccc2)C(c2ccccc2Br)N=C(Nc2nc3ccccc3o2)N1` (stereo unspecified), the Potency result in experiment [1] and in experiment [2] was “inactive” in each case.

Take `O=C1CCCC2=C1C(c1[nH]ncc1Cl)N=C(Nc1nc3cc(Cl)ccc3o1)N2` (stereo unspecified): the Potency entry in experiment [1] and in experiment [2] was “inactive” each time.

`O=C1OC(c2ccccc2)(c2ccccc2)N2CCN(C(=O)NCc3ccc(F)cc3)CC12` (stereo unspecified): the Potency entry in experiment [1] and in experiment [2] was “inactive” each time.

In the case of `Cc1ccc(-c2ccc(=O)n(CC(=O)NCCC3CC3)n2)cc1`, the Potency entry in experiment [1] and in experiment [2] was “inactive” in each case.

For `C[C@@H]1CN(S(=O)(=O)c2c(F)cccc2F)CCN1S(=O)(=O)c1ccc2c(c1)OCCO2`, the Potency result in experiment [1] and in experiment [2] was “inactive” each time.

For the compound `O=C(Nc1ccccc1)C1CCN(c2nc(-c3ccc(Br)cc3)cs2)CC1`, the Potency entry in experiment [1] and in experiment [2] was “inactive” in each case.

On to `O=C1CCc2cc(S(=O)(=O)Nc3cccc(Oc4ccccc4)c3)ccc2N1`, for which the Potency entry in experiment [1] and in experiment [2] was “inactive” throughout.

On to `Cn1c2cc(Br)sc2c2cnn(Cc3ccc(F)cc3)c(=O)c21`, for which the Potency entry in experiment [1] and in experiment [2] was “inactive” each time.

On to `CC(C)(C)OC(=O)N1CCN(c2ccc(NCc3nnc(-c4ccc(C#N)cc4)o3)cc2)CC1`, for which the Potency result in experiment [1] and in experiment [2] was “inactive” each time.

With `COc1ccc(-c2cnc(-c3cccc4c3-c3ccccc3C4=O)o2)cc1`, the Potency result in experiment [1] and in experiment [2] was “inactive” in each case.

For the compound `CN(c1cccc2cccnc12)S(=O)(=O)c1ccccc1`, the Potency entry in experiment [1] and in experiment [2] was “inactive” throughout.

For `O=C(Cc1ccccc1)Nc1nnc(-c2ccncc2)s1`, the Potency entry in experiment [1] and in experiment [2] was “inactive” each time.

On to `COc1ccccc1C1=Nn2c(nnc2-c2ccccc2OC)SC1`, for which the Potency entry in experiment [1] and in experiment [2] was “inactive” in each case.

With `Cc1ccc(NS(=O)(=O)c2cc3c(cc2NC(C)C)NC(=O)CC3)cc1C`, the Potency result in experiment [1] and in experiment [2] was “inactive” in each case.

As to `Cc1cc(C)nc(NC(=S)N2CCN(c3nc4ccccc4s3)CC2)c1`, the Potency result in experiment [1] and in experiment [2] was “inactive” throughout.
